# This is one part of a sample in which hits are shown more often than they occur.
# Tgondii IFNg: blocks Toxoplasma gondii growth in the presence of IFN-gamma; Toxoplasma gondii growth in IFN-gamma-treated host cells; active compounds read low; activity change, negative = inhibition, % (concentration not given with the values); AID 1259416; 3.8% of 69,000 active; in the data active means activity change below about -70%, passing the limit was not always enough;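 further: host cells are HeLa cells infected with Toxoplasma gondii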
# * = called active by the depositor; i = inactive; ! = not confirmed by another sample.
SMILES,Tgondii IFNg
Cc1ccc(/C=C2\CNC/C(=C\c3ccc(C)cc3)C2=O)cc1,-85.9*
CS(=O)(=O)N1C[C@@H]2[C@H](C1)OC[C@@H]2C(=O)Nc1cccnc1,4.3
O=C(Cn1c(=O)n(S(=O)(=O)c2ccccc2)c2ccccc21)N1CCCCC1,33.1
Cc1cccc(-c2nc(Cn3nnc(C(=O)NCc4ccc(Br)cc4)c3C)c(C)o2)c1,-32.0
C[C@H]1CN([C@@H](C)CO)S(=O)(=O)c2ccc(C#CCC3CCCC3)cc2O[C@H]1CN(C)C(=O)c1cnccn1,-90.6*
c1coc(CN2C[C@@H](OCCCn3cccn3)[C@@H]3OCCC[C@@H]32)c1,-30.4
Cc1ccc2c(c1)c(CNC(=O)CCN1CCCCO1)nn2C,6.7
O=C1CCC2(CCN1)CCN(C(=O)c1cnc(-c3cccs3)nc1)CC2,5.6
Cc1ccc(-c2coc(-c3ccc(NS(=O)(=O)c4ccc(CC(C)C)cc4)cc3)n2)c(C)c1,6.8
Cc1cc(NC(=O)N2CCC3(CC2)Nc2ccccc2-n2cccc23)ccc1Br,-116.4*
COc1ccc(-c2nnc(-c3nc(NCc4ccc(OC)cc4OC)c4ccccc4n3)o2)cc1,161.3
COc1cc2c(cc1O)CC[C@@H]1[C@@H]2CC[C@]2(C)[C@@H](O)CC[C@@H]12,-82.5*!
CCn1nc(C)c(C(C)NC(=O)Cc2noc3ccccc23)c1C (stereo not drawn),1.6
CC(C)(C)c1nnc2sc(-c3cccs3)nn12,22.1
CS(=O)(=O)N1CC2CN(C(=O)c3cnccn3)CC2C1 (stereo not drawn),-0.3
Cc1nc(-c2ccc(F)cc2)sc1CCNC(=O)c1ccccc1Cl,-71.8*
CC1CCN(c2ccc(NS(=O)(=O)c3ccc4[nH]c(=O)ccc4c3)cc2)CC1,-62.7
CCCNC(=O)c1ccc2ccc(N3CCN(CC4CC4)CC3)n2c1,7.0
CN(C)C(=O)N1CCN(c2ccc3ccc(C(=O)NCC4CC4)cn23)CC1,-45.0
Cc1cccc(-c2nc(C)c(CCNS(=O)(=O)c3ccc(I)cc3)s2)c1,i
Fc1ccc(CNC(=S)NC(Cc2ccccc2)c2ccccc2)cc1 (stereo not drawn),-93.9*
CN(C)C[C@@]12COC[C@H]1CN(S(=O)(=O)c1cccc(F)c1)C2,-38.9
CCc1c(C)noc1-c1cnc(N(CC)CC)nc1-c1cnc(C)cn1,-4.2
O=C1Cc2cc(Cl)ccc2N1,10.0
Nc1cc2ncnc(Nc3cccc(Br)c3)c2cc1N,10.7
SMILES,Tgondii IFNg
Cc1nn(-c2ccc(F)cc2F)c(=O)c2nc(-c3ccccc3)sc12,-0.4
COc1ccc(-c2nc3c(s2)CN(C(=O)Nc2ccc(Br)cc2)CC3)cc1,-92.5*
CCOc1ccccc1C(=O)N1CCC2(CC1)Nc1ccccc1-n1cccc12,40.3
COCCCNC(=O)c1nc(-c2ccc(Cl)cc2)n2c1CCCCC2,-49.6
COc1ccc(-c2cc(C(=O)Nc3ccc(C)cc3-c3cc(C)[nH]n3)no2)cc1,-78.1*
CCN(CC)[C@H]1CN(Cc2nccn2C)C2CCCOC21 (stereo partly drawn),-39.8
CNC(=O)[C@@H]1C[C@H](N)CN1C(=O)c1cc2ccccc2cn1,9.3
COc1cc(C2N3CCCN2CC3)ccc1OCc1ccccc1 (stereo not drawn),162.5
NC(=O)C1(N2CCCCC2)CCN(c2ncc(S(=O)(=O)c3ccccc3)c(N)n2)CC1,68.8
c1ccc(-n2nccc2CN2CCc3[nH]cnc3C2c2cccnc2)cc1 (stereo not drawn),8.2
COc1ccc(-c2nc(Cn3nnc(-c4nc(-c5ccc(C)c(C)c5)no4)c3C)c(C)o2)cc1,-34.5
COCCc1nc(Cn2cnnc2)no1,-22.3
CCOC(=O)CC1COCCN1C(=O)c1ccc2cccc(F)c2n1 (stereo not drawn),-3.6
CC(=O)N1CCC2(CC1)OC(=O)C(C)=C2C(=O)NCCCN1CCOCC1,33.0
COc1ccc(C2(CNCc3cc(-c4ccc(Cl)cc4)c[nH]c3=O)CCOCC2)cc1,311.1
CC(=O)c1ccc(-c2nnc(CCC(=O)N3CCN(c4ccc(C)cc4)CC3C)o2)s1 (stereo not drawn),13.2
COc1ccccc1-c1ccc2c(c1)[C@@H]1[C@@H](CCN1C(=O)C1CCC1)[C@H](CO)N2,-72.0*
Cc1cccc(CNC(=O)CN2C(=O)CCc3cc(Br)ccc32)c1,30.4
CCn1c(=O)c(-c2nc(-c3ccc(OC(C)C)cc3)no2)c(O)c2ccc(F)cc21,1.8
O=C(CN1CCC(c2ccccc2)CC1)Nc1cnn(Cc2cccc(F)c2)c1,-14.4
O=C(O)CCS(=O)(=O)Cc1ccccc1,25.4
Cc1cc(C(=O)Nc2nc3c(s2)CCc2ccccc2-3)no1,95.5
COc1cc(-c2coc3cc(OCc4ccccc4)c(OC)c(O)c3c2=O)cc(OCc2ccccc2)c1OC,-79.1*
O=C(c1csc2c1CCCC2)N1CCOc2ccc(CN3CCN(c4ccccn4)CC3)cc2C1,3.8
CCOc1ccc(Nc2nc(N)nc(CN3CCN(C)CC3)n2)cc1,30.8
SMILES,Tgondii IFNg
CCn1cc(S(=O)(=O)N2CCC(Cc3cccc(C(=O)O)c3)C2)cn1 (stereo not drawn),-0.5
CCOC(=O)Nc1nc2ccccc2[nH]1,21.7
Cc1csc(NC(=O)CN2CCC(c3ccc(F)cc3)CC2)n1,8.9
CN(C)Cc1cnc2n1CCN(C(=O)Cc1ccsc1)CC2,-2.9
CCc1nc(OCC(=O)Nc2cccc(Cl)c2)c2ccccc2n1,3.7
CCCCOCC(=O)N1CCC(c2[nH]ncc2CC)CC1,0.2
O=C(Nc1ccn(Cc2ccc(Cl)cc2Cl)n1)c1ccc(F)cc1,-96.6*
CCCCC(CC)CNC(=O)CCC1Nc2c3ccccc3nc(=S)n2C1=O (stereo not drawn),6.8
CN(C)CCNC(=O)c1nc2c(o1)CN(CC1CC1)C2,-42.2
c1cnc(-c2cc(NC3CCNCC3)nc3[nH]ccc23)cn1,-18.9
CC(C)n1cnc(C2CN(C(=O)c3ccccn3)c3ccc(C(=O)N4CCC(N(C)C)CC4)cc32)n1 (stereo not drawn),-10.3
NCCCCCCNS(=O)(=O)c1cccc2ccccc12,3.1
Cc1cccc(C)c1NC(=O)CN1CCC(Nc2nc3c(c(=O)[nH]2)CCCC3)CC1,-12.8
OC(CN1CCN(c2ncccn2)CC1)c1ccc(F)cc1 (stereo not drawn),11.4
CO[C@@H]1CN(C)C(=O)c2ccc(NC(=O)c3nc4ccccc4s3)cc2OC[C@@H](C)N(Cc2cccnc2)C[C@@H]1C,-112.5*
COc1cc2c(cc1C1CC(=O)Nc3[nH]ncc31)CCC2 (stereo not drawn),4.0
O=C1CC(c2cccc(Br)c2)c2cc3c(cc2N1)CCC3 (stereo not drawn),-83.1*
Cc1cccc(N2C(=O)CC(Sc3nnc(C)s3)C2=O)c1 (stereo not drawn),-4.8
COc1ccccc1C(=O)Nc1cnc2sc(C)nn2c1=O,2.2
O=C(COc1ccccc1)N1CCC2(CC1)Nc1ccc(Cl)cc1-n1cccc12,-84.1*
CNCC(O)Cn1c(C)c(C)c2ccccc21 (stereo not drawn),-3.2
Cc1ccc2nc(SCC(=O)Nc3ccc(F)cc3)c(C)cc2c1,-26.3
Cc1cccc(NC(=O)CN2CCC3(CC2)N=C(c2ccc(Cl)cc2)C(=O)N3)c1,11.5
COc1ccc2c(c1)c(=O)oc1cc3occ(C(C)(C)C)c3cc12,-31.8
COc1ccc(NC(=O)CSCC(=O)O)cn1,-7.2
c1csc(-c2cncc(-c3nnc(-c4cccc5ccccc45)o3)c2)c1,-101.6*
Cc1ccc(-n2c(SCc3nc(-c4ccccc4Cl)oc3C)nc3c(=O)[nH]cnc32)cc1,-35.5
